From PubChem BioAssay (Tox21)
Inconclusive results are not listed. A call without a number means that no potency is given here. A structure can be active in one record and inactive in another. Calls of active or inactive are those of the source. Unless noted, calls come from the whole dose curve; as a rule, active = well fitted curve in the direction sought with a large enough effect in the repeat runs; inconclusive = weak or mixed curves; inactive = no such curve, though single readings can be large; an effect the other way counts as inactive or inconclusive.

Columns and labels:
[1] = A CellTox Green Cytotoxicity Assay to monitor cytotoxicity in HEK293 cells - 32 hour (AID 1224881); note: nearly all actives have a fitted effect of over 40% in size
Procedure, shortened: (§1)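 Seeding of HEK293 cells together with cytotoxicity dye preceded a 5 h incubation at 37 C/5% CO2. Test compounds in DMSO were then added and fluorescence monitored across 40 h.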

[2] = A CellTox Green Cytotoxicity Assay to monitor cytotoxicity in HepG2 cells - 0 hour (AID 1224882); note: nearly all actives have a fitted effect of over 35% in size
Procedure, shortened: (§2)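 Nonlytic assay: viable cells exclude the dye, so fluorescence scales with cell death. HepG2 at 600 cells/well, compounds added after 5 h, signal read across 40 h.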

[3] = A CellTox Green Cytotoxicity Assay to monitor cytotoxicity in HepG2 cells - 32 hour (AID 1224883); note: nearly all actives have a fitted effect of over 50% in size
Procedure, shortened: as §2

[4] = A CellTox Green Cytotoxicity Assay to monitor cytotoxicity in HEK293 cells - 8 hour (AID 1224884); note: nearly all actives have a fitted effect of over 35% in size; note: potency is the fitted concentration of half-maximal effect
Procedure, shortened: as §1

[5] = qHTS RealTime-Glo MT Cell Viability Assay in HepG2 cells - 16 hour (AID 1224885); note: nearly all actives have a fitted effect of over 50% in size
Procedure, shortened: (§3)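 Real-time, nonlytic viability: 600 HepG2 cells/well mixed with NanoLuc enzyme plus prosubstrate; 5 h settle, compound (DMSO) added by pintool; luminescence monitored over 40 h at 37 C.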

[6] = qHTS RealTime-Glo MT Cell Viability Assay in HEK293 cells - 24 hour (AID 1224886); note: top concentration of the series differs between compounds; nearly all actives have a fitted effect of over 50% in size
Procedure, shortened: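 Cells + reagent dispensed (600 cells/well, HEK293) → 5 h at 37 C/5% CO2 → 23 nL compound in DMSO pinned → 40 h at 37 C → luminescence read at 0, 8, 16, 24, 32, 40 h.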

[7] = qHTS RealTime-Glo MT Cell Viability Assay in HEK293 cells - 8 hour (AID 1224887); note: top concentration of the series differs between compounds; nearly all actives have a fitted effect of over 50% in size
Procedure, shortened: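 Tox21 screen in HEK293 using RealTime-Glo MT chemistry, with cells and reagent co-dispensed. Luminescence proportional to viable cell number was captured at intervals during 40 h compound exposure at 37 C.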

[8] = qHTS RealTime-Glo MT Cell Viability Assay in HepG2 cells - 0 hour (AID 1224889); note: nearly all actives have a fitted effect of over 50% in size
Procedure, shortened: as §3

[9] = A CellTox Green Cytotoxicity Assay to monitor cytotoxicity in HepG2 cells - 8 hour (AID 1224890); note: nearly all actives have a fitted effect of over 45% in size
Procedure, shortened: as §2

[10] = qHTS assay to identify small molecule antagonists of the estrogen receptor alpha (ER-alpha) signaling pathway using the BG1 cell line in the presence of 0.1 nM 17-beta-estradiol - cell viability counter screen (AID 1259241); note: nearly all actives have a fitted effect of over 40% in size
Procedure, shortened: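 VM7Luc4E2 cells (endogenous full-length ER-alpha, 4xERE-luciferase), cultured 5 days in charcoal-stripped serum, exposed to compounds with 0.1 nM 17beta-estradiol (final) for 22 hr at 37C. Viability read in same wells as live-cell protease fluorescence after 30 min.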

[11] = qHTS assay to identify small molecule antagonists of the androgen receptor (AR) signaling pathway using the MDA cell line in the presence of 0.5 nM R1881 - cell viability counter screen (AID 1259242); note: nearly all actives have a fitted effect of over 45% in size
Procedure, shortened: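 R1881 at 0.5 nM final stimulated MDA-kb2 cells during 16 hr compound treatment at 37C. Cytotoxicity read: CellTiter-Fluor fluorescence after 30 min.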

[12] = qHTS assay to identify small molecule HDAC inhibitors (AID 1259364);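 note: wild-type HCT-116 cells with endogenous class I/II HDAC activity; top concentration of the series differs between compounds; nearly all actives have a fitted effect of over 45% in size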
Procedure, shortened: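 Relative class I and II HDAC activity is taken from the luminogenic signal in HCT-116 cells, with compound exposure 2 hr and reagent development 30 min at room temperature.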

[13] = qHTS assay to identify small molecule agonists of the sonic hedgehog signaling (Shh) pathway - cell viability counter screen (AID 1259366); note: nearly all actives have a fitted effect of over 50% in size
Procedure, shortened: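 NIH/3T3-derived Gli1-Luc reporter cells, 2,000 per well, received compound after 4 h and were treated about 23 h at 37C. Viability measured in the same wells by CellTiter-Fluor fluorescence after 1 h.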

[14] = qHTS assay to identify small molecule antagonists of the sonic hedgehog signaling (Shh) pathway - cell viability counter screen (AID 1259367); note: nearly all actives have a fitted effect of over 55% in size
Procedure, shortened: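 Seed 3T3 Gli1-Luc cells at 2,000 per well; incubate 4 hr; add compound in DMSO, then conditioned medium; incubate at 37C with 5% CO2; add CellTiter-Fluor after 23 hr; read fluorescence 1 hr later.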

[15] = qHTS assay to identify small molecule agonists of the sonic hedgehog signaling (Shh) pathway (AID 1259368; calls by dose curve;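 note: NIH/3T3-derived 3T3Gli1-Luc cells carrying a stable Gli1-driven firefly luciferase reporter; series mostly up to about 92 µM; nearly all actives have a fitted effect of over 15% in size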)
Procedure, shortened: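 Mouse fibroblast (NIH/3T3) reporter cells with stably integrated Gli1-Luc were treated 24 hr with compound; firefly luciferase luminescence served as the read-out.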

[16] = A CellTox Green Cytotoxicity Assay to monitor cytotoxicity in HEK293 cells - 16 hour (AID 1224888); note: nearly all actives have a fitted effect of over 35% in size
Procedure, shortened: as §1

[17] = molecular target: Estrogen receptor (Homo sapiens) (UniProt P03372); assay: qHTS assay to identify small molecule antagonists of the estrogen receptor alpha (ER-alpha) signaling pathway using the BG1 cell line in the presence of 0.1 nM 17-beta-estradiol (AID 1259244); note: nearly all actives have a fitted effect of over 50% in size
Procedure, shortened: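 VM7Luc4E2; 4xERE-luciferase; 0.1 nM E2 final; 22 h co-incubation, 37C; ONE-Glo luminescence after 30 min at room temperature.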

[18] = qHTS assay to identify small molecule HDAC inhibitors - cell viability counter screen (AID 1259365)
Procedure, shortened: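 Wild-type HCT-116 cells, 1,500/well, cultured overnight, then compound-treated 2 h at 37 C. Viability measured as ATP luminescence with CellTiter-Glo after 30 min at room temperature.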

[19] = qHTS assay to identify small molecule phospholipidosis (PLD) inducers (AID 1259344; active = well fitted curve in the direction sought with a large enough effect; an effect the other way counts as inactive or inconclusive)
Procedure, shortened: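 Quantitative HTS in HepG2: compound plus LipidTOX Red dye for 24 h, paraformaldehyde fixation with Hoechst 33342, widefield high-content imaging; amiodarone as positive and DMSO as negative control.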

[20] = molecular target: Androgen receptor (Homo sapiens) (UniProt P10275); assay: qHTS assay to identify small molecule antagonists of the androgen receptor (AR) signaling pathway using the MDA cell line in the presence of 0.5 nM R1881 (AID 1259243); note: nearly all actives have a fitted effect of over 50% in size
Procedure, shortened: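 We exposed MDA-kb2 cells to compounds under 0.5 nM R1881 stimulation for 16 hr at 37C and quantified MMTV-driven luciferase by luminescence.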

Sequence of Estrogen receptor (Homo sapiens) (P03372 whole entry, looked up): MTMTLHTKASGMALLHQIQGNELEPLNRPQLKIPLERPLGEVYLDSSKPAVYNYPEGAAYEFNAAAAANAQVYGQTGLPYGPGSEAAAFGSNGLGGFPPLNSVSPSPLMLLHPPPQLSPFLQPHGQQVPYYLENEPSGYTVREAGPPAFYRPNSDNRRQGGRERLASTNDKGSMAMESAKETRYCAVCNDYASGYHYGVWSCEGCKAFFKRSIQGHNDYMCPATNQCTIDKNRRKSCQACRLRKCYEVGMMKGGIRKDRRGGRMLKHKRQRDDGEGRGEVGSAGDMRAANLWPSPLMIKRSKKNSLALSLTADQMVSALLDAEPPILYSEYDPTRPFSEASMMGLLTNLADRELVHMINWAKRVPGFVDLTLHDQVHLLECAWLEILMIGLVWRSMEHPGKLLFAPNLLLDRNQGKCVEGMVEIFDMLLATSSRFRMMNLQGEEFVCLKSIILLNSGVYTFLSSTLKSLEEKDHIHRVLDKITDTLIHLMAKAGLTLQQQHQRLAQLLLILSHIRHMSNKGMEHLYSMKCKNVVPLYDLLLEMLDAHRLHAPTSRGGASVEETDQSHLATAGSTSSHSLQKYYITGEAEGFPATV
Sequence of Androgen receptor (Homo sapiens) (P10275 whole entry, looked up): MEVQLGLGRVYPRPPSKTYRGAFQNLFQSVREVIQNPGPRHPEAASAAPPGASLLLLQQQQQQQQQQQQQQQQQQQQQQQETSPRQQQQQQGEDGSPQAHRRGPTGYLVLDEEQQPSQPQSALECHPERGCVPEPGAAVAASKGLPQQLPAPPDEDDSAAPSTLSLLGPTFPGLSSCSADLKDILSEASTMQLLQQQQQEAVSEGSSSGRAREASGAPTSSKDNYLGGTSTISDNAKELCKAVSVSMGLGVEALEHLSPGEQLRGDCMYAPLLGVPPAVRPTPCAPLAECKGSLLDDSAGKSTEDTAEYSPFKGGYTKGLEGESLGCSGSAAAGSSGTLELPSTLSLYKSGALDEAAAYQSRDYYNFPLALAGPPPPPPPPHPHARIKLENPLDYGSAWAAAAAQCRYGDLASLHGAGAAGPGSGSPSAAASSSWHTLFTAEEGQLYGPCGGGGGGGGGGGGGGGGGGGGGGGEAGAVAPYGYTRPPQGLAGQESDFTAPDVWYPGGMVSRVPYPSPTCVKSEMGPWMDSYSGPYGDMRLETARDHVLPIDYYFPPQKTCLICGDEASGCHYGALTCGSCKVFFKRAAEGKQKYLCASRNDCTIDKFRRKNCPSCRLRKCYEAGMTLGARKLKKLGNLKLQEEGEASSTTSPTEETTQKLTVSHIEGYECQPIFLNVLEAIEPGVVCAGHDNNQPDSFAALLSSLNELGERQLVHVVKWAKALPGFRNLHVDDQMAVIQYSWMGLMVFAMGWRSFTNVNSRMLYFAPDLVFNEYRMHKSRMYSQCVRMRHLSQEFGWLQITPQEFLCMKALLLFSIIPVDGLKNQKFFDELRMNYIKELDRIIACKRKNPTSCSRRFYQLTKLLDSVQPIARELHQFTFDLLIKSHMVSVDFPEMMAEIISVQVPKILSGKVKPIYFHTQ

Row | SMILES | Potency [1] | Potency [2] | Potency [3] | Potency [4] | Potency [5] | Potency [6] | Potency [7] | Potency [8] | Potency [9] | Potency [10] | Potency [11] | Potency [12] | Potency [13] | Potency [14] | Potency [15] | Potency [16] | Potency [17] | Potency [18] | outcome [19] | Potency [20]
1 | Cc1cc(C)c(O)c(C)c1 | inactive | inactive | inactive | inactive | inactive | inactive | inactive | inactive | inactive | inactive | inactive | inactive | inactive | inactive | inactive |  |  |  |  | 
2 | CCCCCCCCCCCCCC(=O)O | inactive | inactive | inactive |  | inactive | inactive | inactive | inactive | inactive | inactive | inactive | inactive | inactive | inactive | inactive | inactive | inactive | inactive |  | 
3 | C=C(CC(=O)O)C(=O)O | inactive | inactive | inactive | inactive | inactive |  | inactive | inactive | inactive | inactive | inactive | inactive | inactive | inactive | inactive |  |  |  |  | 
4 | Cc1cc(CC(=O)O)n(C)c1C(=O)c1ccc(Cl)cc1 | inactive | inactive | inactive | inactive | inactive | inactive | inactive | inactive | inactive | inactive | inactive | inactive | inactive | inactive | inactive |  |  | inactive | inactive | 
5 | Cc1ccc(C)c(S(=O)(=O)O)c1 | inactive | inactive | inactive | inactive | inactive | inactive | inactive | inactive | inactive | inactive | inactive | inactive | inactive | inactive | inactive | inactive |  |  |  | 
6 | CCCOC(=O)NCCCN(C)C | inactive | inactive | inactive | inactive | inactive | inactive | inactive | inactive | inactive | inactive | inactive | inactive | inactive | inactive | inactive | inactive |  |  |  | 
7 | CC(C)=CCC/C(C)=C/C=O | inactive | inactive | inactive | inactive | inactive | inactive | inactive | inactive | inactive | inactive | inactive | inactive | inactive | inactive | inactive | inactive |  |  |  | 
8 | CCCCCCCCC(=O)O | inactive | inactive | inactive | inactive | inactive |  | inactive | inactive | inactive | inactive | inactive | inactive | inactive | inactive | inactive | inactive | inactive | inactive |  | 
9 | O=C(O)Cc1c[nH]c2ccccc12 | inactive | inactive | inactive | inactive | inactive | inactive | inactive | inactive | inactive | inactive | inactive | inactive | inactive | inactive | inactive |  |  | inactive |  | 
10 | CC(=O)OC/C=C(\C)CCC=C(C)C | inactive | inactive | inactive |  | inactive | inactive | inactive | inactive | inactive | inactive | inactive | inactive | inactive | inactive | inactive | inactive | inactive |  |  | 
11 | NC(=O)c1ncn([C@@H]2O[C@H](CO)[C@@H](O)[C@H]2O)n1 | inactive | inactive | inactive | inactive | inactive | inactive | inactive | inactive | inactive | inactive | inactive | inactive | inactive | inactive | inactive | inactive |  | inactive | inactive | 
12 | O=[N+]([O-])c1ccccc1C(F)(F)F | inactive | inactive | inactive | inactive | inactive | inactive | inactive | inactive | inactive | inactive | inactive | inactive | inactive | inactive | inactive | inactive | inactive |  |  | inactive
13 | Nc1cccc(C(F)(F)F)c1 | inactive | inactive | inactive | 40.1 µM (active) and inactive | inactive | inactive | inactive | inactive | inactive | inactive | inactive | inactive | inactive | inactive | inactive | inactive |  | inactive |  | 
14 | OCc1ccc(Cl)cc1Cl | inactive | inactive | inactive | inactive | inactive |  | inactive | inactive | inactive | inactive | inactive | inactive | inactive | inactive | inactive | inactive |  | inactive | inactive | 
15 | Cc1ccccc1Cl | inactive | inactive | inactive | inactive | inactive | inactive | inactive | inactive | inactive | inactive | inactive | inactive | inactive | inactive | inactive | inactive |  | inactive |  | inactive
16 | CCOC(=O)c1ccc(O)cc1 | inactive | inactive | inactive | inactive | inactive |  | inactive | inactive | inactive | inactive | inactive | inactive | inactive | inactive | inactive | inactive |  | inactive | inactive | 
